# A selection: hits, their analogues and other compounds. The true share with any hit is near 10%.
# G9a inh = blocks human histone lysine methyltransferase G9a; Q96KQ7; G9a H3K9 monomethylation, AlphaScreen, 2 h; Potency, µM (top dose mostly 102 µM), for the others: at the top dose activity, negative = inhibition, most hits filed as inhibitors; actives 8.8% (n = 350,000); further: on the % scale 0 is the no-effect control and ±100 the full control effect; nearly all actives have a fitted effect of over 75% in size
#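 Readings reflect AlphaScreen signal from monomethyl-H3K9 antibody detection. HMT at 20 nM; substrate b-H3K9 500 nM; cofactor SAM 20 uM; 2 h RT reaction; compounds tested as titrations in qHTS with 15 min preincubation.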
# HP1b chromo inh = blocks HP1-beta chromodomain binding to methylated histone tails; P83916; AlphaScreen HP1-beta / biotin-H3K9me3 peptide binding; Potency, µM (doses to about 114 µM), without a hit: at the highest dose activity change, negative = inhibition, usual class: inhibitors; actives 0.56% (n = 390,000); AID 540317; further: nearly all actives have a fitted effect of over 70% in size
#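 AlphaScreen: HP1-beta (50 nM) preformed 30 min with biotin-H3(1-18)K9me3 peptide (50 nM) in PBS pH 7.4, 0.01% Tween-20. Compound added for 30 min at RT, then streptavidin donor/nickel chelate acceptor beads (10 ug/mL) for 30 min.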
# JMJD2A Tudor inh = JMJD2A Tudor domain (human) inhibition; actives 4.4% (n = 390,000); AlphaScreen JMJD2A-Tudor / H3K4me3 peptide binding; AID 504339; Potency, µM (titrated, usually from 114 µM), inactives show at the highest dose activity change, negative = inhibition, most hits filed as inhibitors; O75164; further: on the % scale 0 is the no-effect control and ±100 the full control effect; nearly all actives have a fitted effect of over 50% in size
# Target sequence (O75164 whole entry, looked up, the tested form may be a part): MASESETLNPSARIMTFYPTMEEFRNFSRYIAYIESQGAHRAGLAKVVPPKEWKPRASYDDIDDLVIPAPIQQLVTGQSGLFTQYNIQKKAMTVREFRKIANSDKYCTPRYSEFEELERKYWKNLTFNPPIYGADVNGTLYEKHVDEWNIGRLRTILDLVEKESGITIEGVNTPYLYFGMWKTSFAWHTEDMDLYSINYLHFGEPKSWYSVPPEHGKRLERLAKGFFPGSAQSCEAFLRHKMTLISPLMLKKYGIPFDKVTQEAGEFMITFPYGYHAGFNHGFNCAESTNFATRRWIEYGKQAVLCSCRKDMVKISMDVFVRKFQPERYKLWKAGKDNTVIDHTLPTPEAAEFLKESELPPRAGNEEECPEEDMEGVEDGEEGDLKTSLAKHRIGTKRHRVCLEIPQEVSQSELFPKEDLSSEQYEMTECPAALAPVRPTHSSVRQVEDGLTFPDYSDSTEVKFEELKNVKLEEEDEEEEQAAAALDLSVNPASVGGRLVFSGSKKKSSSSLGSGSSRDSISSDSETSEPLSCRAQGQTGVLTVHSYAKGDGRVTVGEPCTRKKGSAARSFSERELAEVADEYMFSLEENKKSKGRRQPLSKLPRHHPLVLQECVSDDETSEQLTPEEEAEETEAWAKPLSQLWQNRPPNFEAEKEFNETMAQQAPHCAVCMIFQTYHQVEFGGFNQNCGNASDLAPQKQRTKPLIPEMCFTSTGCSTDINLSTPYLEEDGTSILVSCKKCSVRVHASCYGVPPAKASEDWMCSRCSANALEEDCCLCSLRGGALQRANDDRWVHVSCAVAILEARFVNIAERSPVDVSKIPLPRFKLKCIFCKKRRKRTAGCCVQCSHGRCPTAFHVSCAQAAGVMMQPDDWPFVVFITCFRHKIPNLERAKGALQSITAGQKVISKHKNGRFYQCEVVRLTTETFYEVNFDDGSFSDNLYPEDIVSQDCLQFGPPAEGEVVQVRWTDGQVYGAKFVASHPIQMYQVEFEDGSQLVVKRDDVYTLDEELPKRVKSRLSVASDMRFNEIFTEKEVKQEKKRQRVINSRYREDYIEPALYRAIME
# BAZ2B inh = inhibitors of human BAZ2B bromodomain; Q9UIF8; AlphaScreen BAZ2B-H3K14Ac peptide displacement; AID 504333; actives 4.4% (n = 360,000); Potency, µM (titrated, usually from 114 µM), without a hit: at the top dose activity change, negative = inhibition, actives largely listed as inhibitors; further: on the % scale 0 is the no-effect control and ±100 the full control effect; nearly all actives have a fitted effect of over 60% in size
#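 In this displacement format the biotinylated H3(5-23) peptide acetylated at Lys14 serves as ligand at 50 nM, with BAZ2B at 50 nM in PBS pH 7.4 containing 0.01% Tween-20. Donor and acceptor beads are 10 ug/mL final.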
# GLS inhibitor = blocks human kidney-isoform glutaminase activity. O94925. GLS enzymatic activity, qHTS titration. Potency, µM (series often up to 45.5 µM), for the others: at the highest dose activity change, negative = inhibition, hits mostly inhibitors. actives 0.21% (n = 410,000); further: on the % scale 0 is the no-effect control and ±100 the full control effect
#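 Coupled fluorescence readout: glutamate oxidase/HRP/Amplex Red detect glutamate formed by hKGA from L-glutamine (1 mM solution added). Buffer 45 mM KH2PO4 pH 8.2, 0.02% Tween-20; reads at t0 and 30 min RT.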
# Starred values were filed as active, the others as inactive; u = inconclusive; x = not tested or not shown; ! = repeats disagree; [ ] = another dose, or the depositor's remark. The call rests on the fitted dose curve; in most records, active means well fitted curve in the direction sought with a large enough effect; inconclusive means small, poorly fitted or top-dose-only effect, or another doubt; inactive means no such curve, though single readings can be large; an effect the other way counts as inactive or inconclusive. Potency means the concentration at half of the fitted maximal effect.
SMILES,G9a inh,HP1b chromo inh,JMJD2A Tudor inh,BAZ2B inh,GLS inhibitor
Cn1cc(Br)c(NC(=O)/C=C/C(=O)O)n1,0.71µM*,49%,-17%,-12%,0%
CCc1ccc(-n2nc(C)c3c(C)cc(=O)n(CC(=O)N4CCCc5ccccc54)c32)cc1,8%[59 µM],37%,-14%,-11%,-2%
CCCC(=O)Nc1nnc(-c2ccc3c(c2)OCCO3)o1,3%,-7%,u,79µM*,9%
O=C(Cc1csc(-c2ccccc2)n1)NCc1ccc(F)cc1,45µM*,36%,6%,6%,-16%
NS(=O)(=O)c1ccc(NC(=O)c2ccc3c(c2)OCO3)cc1,u,26%,7%,-31%,-5%
CC(=O)Nc1ccc(SCC(=O)c2c(N)n(Cc3ccccc3)c(=O)n(C)c2=O)cc1,-28%[59 µM],28%,-11%,-1%,2%
COCC(=O)Nc1ccc(S(=O)(=O)NCC2CCCO2)cc1 (stereo unspecified),25%,12%,0%,1%,2%
COc1ccc(NC(=O)CSc2nc3c(cc2C#N)CN(C)CC3)cc1,11µM*,-3%,-19%,-9%,-3%
O=C(Nc1ccc(NC(=O)c2ccccc2Cl)nc1)c1ccncc1,x,3%,-17%,-4%,-3%
CCCn1c(/C=N/Nc2nc3ccccc3[nH]2)nc2ccccc21,12%[59 µM],-17%,-34%,u,12%
CCn1nnnc1SCC(=O)N1CCN(c2ccccc2)CC1,u,14%,-10%,-37%,25%
O=C(Nc1ccc(S(=O)(=O)Nc2ncccn2)cc1)c1ccc2ncsc2c1,45µM*,-6%,35µM*,40µM*,u
COCc1ccc(C(=O)N2CCCC(N3CCN(c4ccc(F)cc4)CC3)C2)o1 (stereo unspecified),-9%,12%,-21%,-7%,19%
O=C(COC(=O)c1cc(F)c(F)cc1Cl)NC1CC1,6%,41%,-4%,-1%,0%
CCn1c(C)nc2cc(C(=O)NN=Cc3ccccc3OC(F)F)ccc21,x,32%,-6%,x,-9%
CCCN(CCC)S(=O)(=O)c1ccc(NC(=O)Cc2cccs2)cc1,-41%[59 µM],12%,u,u,-3%
CCc1ccc2[nH]c(=O)c(CN(Cc3ccccc3)Cc3nnnn3Cc3ccco3)cc2c1,10µM*,10%,u,-5%,10%
CC(C)N1CCN(S(=O)(=O)c2ccccc2)CC1,22µM*,u,28µM*,u,-4%
Cc1ccc(NC(=S)Nc2cccc3cnccc23)cc1C,-4%[12.7 µM],u,-34%,-36%,0%
CC1(CC(=O)N/N=C/c2cc([N+](=O)[O-])c(O)cc2O)OCCO1,40µM*,8.9µM*,u,50µM*,0%
CCN(CC)C(=O)C1CCCN(Cc2cccc(F)c2)C1 (stereo unspecified),u,-46%,3.2µM*,u,3%
CC1=C(C(=O)Nc2ccccc2)C(c2ccc(C)o2)n2c(s/c(=C/c3ccccc3)c2=O)=N1 (stereo unspecified),-8%,42%,-6%,2%,-13%
O=S(=O)(Nc1ccc(-n2cccc2)cc1)c1ccc(F)cc1,50µM*,u,-8%[11.4 µM],u,-3%
CN(c1ccc(OCCOc2ccccc2Cl)cc1)S(=O)(=O)c1ccccc1,x,55%,11%,x,9%
Cc1cc(C)c(C(=O)CSc2nnc(N)s2)c(C)c1,25µM*,-20%,-22%,-7%,20%
CCN1CCN(C2=C(NS(=O)(=O)c3ccc(C)cc3)C(=O)c3ccccc3C2=O)CC1,40µM*,6%,-35%,u,8%
Cc1nnc2sc(SCC(=O)Nc3ccc(Br)cc3)nn2c1=O,-6%,44%,u,40µM*,-10%
CC(=O)c1ccc(N(CC(=O)NC2CCCCC2)C(=O)CNC(=O)c2cccs2)cc1,5%,29%,2%,-3%,-4%
O=S(=O)(c1ccccc1)c1cnc(-c2cccnc2)nc1-c1ccc(Cl)cc1Cl,41%[12.7 µM],25%,u,5%,-4%

# Compound activity from PubChem.
